# Measured values published in paper PMC13494018.
# Molecular target: CD276, Q5ZPR3
# Sequence (Q5ZPR3 whole entry): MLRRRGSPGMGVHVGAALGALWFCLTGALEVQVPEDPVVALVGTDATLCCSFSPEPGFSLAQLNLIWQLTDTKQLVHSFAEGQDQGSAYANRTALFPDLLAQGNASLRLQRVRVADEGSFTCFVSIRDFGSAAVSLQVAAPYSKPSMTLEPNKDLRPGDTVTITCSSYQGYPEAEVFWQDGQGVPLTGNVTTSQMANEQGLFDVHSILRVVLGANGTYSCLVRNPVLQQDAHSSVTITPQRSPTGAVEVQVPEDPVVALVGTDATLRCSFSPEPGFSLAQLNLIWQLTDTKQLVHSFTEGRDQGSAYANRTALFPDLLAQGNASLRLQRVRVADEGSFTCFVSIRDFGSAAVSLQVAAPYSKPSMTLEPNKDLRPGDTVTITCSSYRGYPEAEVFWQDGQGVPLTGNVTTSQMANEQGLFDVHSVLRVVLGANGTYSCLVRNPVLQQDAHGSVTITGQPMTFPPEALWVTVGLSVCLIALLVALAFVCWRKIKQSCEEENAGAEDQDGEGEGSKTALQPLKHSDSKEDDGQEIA
row,Binder,binding in a display sort
1,design_615_ab801fab-270b-4f6a-b2b5-83c165df418c_2088_dldesign_0_cycle1_af2pred (protein) DTERKLALLQEAIVKLTEALAAYNTDPATGRALAREAAELLKEAGLEEAAELARKAAEDPENGFEYARRALGLVTKAYIELSR,not found (inactive)
2,design_615_ab801fab-270b-4f6a-b2b5-83c165df418c_1266_dldesign_0_cycle1_af2pred (protein) AAALEEAKAQLKKLAEELLEKSKEAAKLGSDAAIAVTSKYVAKGSALLVQYPEVSSEPLVEAVKEASKLIKEA,not found (inactive)
3,design_616_e8336982-fa4d-4d7c-b06f-9007953e1994_26_dldesign_0_cycle1_af2pred (protein) SLEEAAAQAQALVDQATALGAQDYASASQGIALLAEAAKLVEEAGLPPETAAAIMAAINAALATVSKNAAAFVAA,not found (inactive)
4,design_615_ab801fab-270b-4f6a-b2b5-83c165df418c_1503_dldesign_0_cycle1_af2pred (protein) AAALAAAQAAAGATALETLEVASKAAKAGSPEVAAEANKLAQQATQLAQQAAQGDLATAKAQLAAIQKLLAQAKELLKK,not found (inactive)
5,design_616_e8336982-fa4d-4d7c-b06f-9007953e1994_173_dldesign_0_cycle1_af2pred (protein) MEEKSKELKKKLEEAKKIAKEDPEKGAELAAEAAKEAAEAGDFGSAGEAIVLIAKMGTPKASRELAEASRYLIAAIRAA,not found (inactive)
6,design_615_ab801fab-270b-4f6a-b2b5-83c165df418c_2322_dldesign_0_cycle1_af2pred (protein) AQAEVKAKAEKLIEELIKASSEVVAAAAKAGDGESAVEANKAASEAIKKIKAAAKAGDLEAAKKAAEEGMKKLKELKAKVEAK,not found (inactive)
7,design_615_ab801fab-270b-4f6a-b2b5-83c165df418c_1933_dldesign_0_cycle1_af2pred (protein) ALQGALRSAAALLRNAAESEDPESREKLLDVAADLAAYAATLDPAAGAALAAAVEEARREGPEGARRAAELAAALAAA,not found (inactive)
8,design_615_ab801fab-270b-4f6a-b2b5-83c165df418c_2495_dldesign_0_cycle1_af2pred (protein) GEAEAKFAEALALLDRAEELAKGGDAAQLAEASALLTQAIELATQVSPEKRAEISRRAAEISKRLLAQLAA,not found (inactive)
9,design_615_ab801fab-270b-4f6a-b2b5-83c165df418c_863_dldesign_0_cycle1_af2pred (protein) AQAAEAALRTAEAVVRRAEEAIARGASPEELRALAKLAEVVAESLLAVAKTASPEQAKRLEEAAERARRAAEEARRAAERLEREAA,not found (inactive)
10,design_615_ab801fab-270b-4f6a-b2b5-83c165df418c_776_dldesign_0_cycle1_af2pred (protein) MEEAEEAYREAEEIKRETKAKAEAGTLTAQEAMEALARLEELREKLRELAEEEGEEAEEYYREVNEYAVEVSRIANAVFAAERAA,not found (inactive)
11,design_615_ab801fab-270b-4f6a-b2b5-83c165df418c_1881_dldesign_0_cycle1_af2pred (protein) ALAAELAREALRAEAERIAAAKLAEAKAGTPETAQAQAAYLVSLAEEHPETAGIYLGAAAQIHAVLIAKTA,not found (inactive)
12,design_615_ab801fab-270b-4f6a-b2b5-83c165df418c_1179_dldesign_0_cycle1_af2pred (protein) SPTEIAGKAVREIQELTEQAIANPETAEQLAAEAKKVAEEAGKKTGEGLAQLLKNVAAQREKEVQAALAA,not found (inactive)
13,design_615_ab801fab-270b-4f6a-b2b5-83c165df418c_2496_dldesign_0_cycle1_af2pred (protein) GEKEELIKKAEEKAAKAKEYEAKAKAAAADPAKAVEYYNKALYLYLEAAKLASKADPELAKKYSDEANKVAKKAIEAAKAA,not found (inactive)
14,design_615_ab801fab-270b-4f6a-b2b5-83c165df418c_1174_dldesign_0_cycle1_af2pred (protein) ADEEDLAAAKKRLEDTKKLVEINLTMANQGPLGAKAAIASLNTQIKVLEAAKKAATPAAQPELDKAIAIAKAALAEAKAKAAA,not found (inactive)
15,design_615_ab801fab-270b-4f6a-b2b5-83c165df418c_1187_dldesign_0_cycle1_af2pred (protein) AAAEEVARRGASALAAGQNLIEMAKAASPEAAAVATAALAQAKALLAQGTPEAAEQAQQVINDAMAQVSKIMIAAA,not found (inactive)
16,design_615_ab801fab-270b-4f6a-b2b5-83c165df418c_706_dldesign_0_cycle1_af2pred (protein) ASAARMAEIQAKGEEVAEKAKEKYKELLERLPDPEEALAEARAYLREVGAQYSGAVLGYALSLFESWAEEEL,not found (inactive)
17,design_615_ab801fab-270b-4f6a-b2b5-83c165df418c_2173_dldesign_0_cycle1_af2pred (protein) LTPEEKQKLIEEGTELRNKGAALANQAMLAAAAGDKATAKELMAKAKEYFDKAIELYEKAGDEKKAESVKKLKDTLTSAFEAQLAA,not found (inactive)
18,design_616_e8336982-fa4d-4d7c-b06f-9007953e1994_328_dldesign_0_cycle1_af2pred (protein) NANLQAAKVALASAEATLKHADAGVAAGTISPESAKKLYELAATLAKDAAEYAKKAGDAELAKKAEELAKEAKAKAEEMAAKAAA,not found (inactive)
19,design_615_ab801fab-270b-4f6a-b2b5-83c165df418c_1818_dldesign_0_cycle1_af2pred (protein) DPRAAASQALAAATADALLARLGELAGADVADRLRALLAGDAASKAEAARLARALAEEWRARNPAAAAALYGIAVLAESLAA,not found (inactive)

row,Binder,binding in a display sort
1,design_615_ab801fab-270b-4f6a-b2b5-83c165df418c_1027_dldesign_0_cycle1_af2pred (protein) KEALEKAKKEAEKILKEAAEKVSPEVAKYVEEAAKQPTIEEMIHKVLLAAAKAGQVNLEDGKILLEAAEKIAAIYKKAKEE,not found (inactive)
2,design_615_ab801fab-270b-4f6a-b2b5-83c165df418c_1773_dldesign_0_cycle1_af2pred (protein) SETAEEARRAVERLKEAAKKLAKAGTPEHAGYAEGLVTTTTALVERLLAAGREEEALRAARRALERAERLLKKALA,not found (inactive)
3,design_615_ab801fab-270b-4f6a-b2b5-83c165df418c_1262_dldesign_0_cycle1_af2pred (protein) KEAAEKAAEKKAEEIKKIAEIAGGAVSPEDAAKIKKEAEEKIEELKKFAKESTPEEAEKYGQELVLEFSQSATKVMVAAAKAA,not found (inactive)
4,design_615_ab801fab-270b-4f6a-b2b5-83c165df418c_2317_dldesign_0_cycle1_af2pred (protein) GAARMAAAGAQAAALAAELPAAVDPMLEGILNPETREAHEAEARAIARALDPENAEELWARVLRAAMGLLLAQGLARA,not found (inactive)
5,design_616_e8336982-fa4d-4d7c-b06f-9007953e1994_361_dldesign_0_cycle1_af2pred (protein) AAAQAKALAAQAKAAIESGSLSPGEVARLAVKAGAYAMAAANADPSIAAEMQALAQDLFAKVDEYIAKVAA,not found (inactive)
6,design_615_ab801fab-270b-4f6a-b2b5-83c165df418c_2473_dldesign_0_cycle1_af2pred (protein) SPEALTAAVRAEGDALLAEAEATAAADPEAGKAAYEAAIRRLLGLAARLLQESPAAAQAALDRAVELAAKLEEL,not found (inactive)
7,design_616_e8336982-fa4d-4d7c-b06f-9007953e1994_74_dldesign_0_cycle1_af2pred (protein) EKEAQEKREKAKKLIEEIKKLAKEVAANPAISGMLNQLAKAAETAAANSSPEQGLKNAEKWLEIGKEAAKTAAA,not found (inactive)
8,design_615_ab801fab-270b-4f6a-b2b5-83c165df418c_1854_dldesign_0_cycle1_af2pred (protein) LRERAESNLAFAQTALEAAKQAKAAGAPQSLVQGLANIAERAAQLAIEEAAKDPALAPLAEEAKKVAEEAKKVAA,not found (inactive)
9,design_615_ab801fab-270b-4f6a-b2b5-83c165df418c_1064_dldesign_0_cycle1_af2pred (protein) AREQAQQALDFALANAQLIAQRRGEAGKRLAELVQKALEADEEEALKYLEEAIRLAEELAKDPAVAALARAAILALREARRLLE,not found (inactive)
10,design_615_ab801fab-270b-4f6a-b2b5-83c165df418c_2413_dldesign_0_cycle1_af2pred (protein) AAAALAAEALALREKGVAAAKAGRYALARNYFLQALITAGASPATIQAVVRALAAGAADPSTAPAAVAHADATVTAAAAAVAAA,not found (inactive)
11,design_615_ab801fab-270b-4f6a-b2b5-83c165df418c_2427_dldesign_0_cycle1_af2pred (protein) AMEAAKAAAKAAAAAAAAAGLTDLAAEIAAAAKEAEETGIEGANRLMGLAARYAVQHPALNAAMSALIEAAGAYIAEAA,not found (inactive)
12,design_615_ab801fab-270b-4f6a-b2b5-83c165df418c_1763_dldesign_0_cycle1_af2pred (protein) EELVERLRLMRDVVAAALAAAGLDADAFAALLEAAAAAAREDPARAVELLARVAERAEELAAKASPLQRGVLRFAVTVARGAAAALA,not found (inactive)
13,design_615_ab801fab-270b-4f6a-b2b5-83c165df418c_806_dldesign_0_cycle1_af2pred (protein) AAQAQAIEQLEKLIETAKELAKERPEEKEEILGKAHETAGQVLTLIAKGLQDPATAEQALKLAQAKLKEMEKKLKEAKA,not found (inactive)
14,design_615_ab801fab-270b-4f6a-b2b5-83c165df418c_1665_dldesign_0_cycle1_af2pred (protein) MEEEKEKEKYIKELKKAAEEAIKTAKEAAKLDPKAGGALLKYVEASGKQALENAEKGDLETAKNQLEFMKQVLEIAKGTLAALKAA,not found (inactive)
15,design_615_ab801fab-270b-4f6a-b2b5-83c165df418c_1097_dldesign_0_cycle1_af2pred (protein) SEAMKTAGAKILTATAASLERQLAEARANPGELRPRAAALAQLAAQLAESAKAIGDEETAARLAAISAEAAALAA,not found (inactive)
16,design_615_ab801fab-270b-4f6a-b2b5-83c165df418c_2359_dldesign_0_cycle1_af2pred (protein) MEEDVALLRDIARLGRESLERARAGTAAEAERALADFTAAADAAIARLAPGEGAALLAANMRARFAAEMRAVAAAKAA,not found (inactive)
17,design_615_ab801fab-270b-4f6a-b2b5-83c165df418c_1575_dldesign_0_cycle1_af2pred (protein) GEEEEKKKKEKFEEAAEKVNKGLALASQAALADPKYQPVLAKVVELAKEAEKLKKEGKAEEALKKAEEAYEVAKKALAAVKAA,not found (inactive)
18,design_616_e8336982-fa4d-4d7c-b06f-9007953e1994_177_dldesign_0_cycle1_af2pred (protein) AGQATYNAAKAMAKSAAAMYLAGKYEDAEKVYQVAVDLAQSLIADPASKAQGEKALAYAKETYAKAKAEAEKKAA,not found (inactive)
19,design_615_ab801fab-270b-4f6a-b2b5-83c165df418c_921_dldesign_0_cycle1_af2pred (protein) SAALKAALAALDAAEKAAEAADPEVAAIVRATREAVKKAPDEVAAKAAQMATAIESLAKAGFVASARATARNLLAYVSAAVAAAE,not found (inactive)
